# From the supplement of paper PMC6555819
# Tested on: PPARg:RXRa DBDmut IVT, anti-RXR (DBD mutation: RXRa K156A/R161A, NR concentration 270 nM, RXRa partner concentration 90 nM)
# Experiment: PBM binding z-score (relative to random genomic background probes); higher = stronger binding; sequences stand for … in GC…GCGATTGACAGCGTAGAATGAAGG
# Procedure, shortened: (§1)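 Probes were double-stranded and carried 34-nt variable regions with direct-repeat seeds, single-nucleotide variants, half-site ablations and random human genomic background sequences, printed on custom Agilent 4×180K protein-binding microarrays. Arrays were incubated 1 h with ligand-free nuclear receptor dimers in PBS pH 7.4, 2% milk, 0.02% Triton X-100, 1 mM DTT, 0.2 mg/mL BSA and 0.4 mg/ml salmon testes DNA. Antibodies against each partner (one per run) detected binding, and scanned fluorescence was regression-normalized. Binding z-scores use the random background probes as reference.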
row,Sequence,PBM binding z-score
1,TAGCCTAGGTCATGGGCCAGTAGACCACGCGAAC,1.37
2,ATCGAAAGGTCGAGGTGATTATAGAGAAAGGGAA,0.469
3,CTCGAAAGGTCGGTAGAGGTGAGTATACGGATAA,-0.427
4,CCTAGTAGGCCAGGGTCACTCAAGCATTTCGCTT,4.28
5,CCTTACGGGTCACTCCAGGCTATAGCATCGGAGT,2.55
6,CGAACTAGGTCAAGGTCAGTGAATCTCCGCACGC,7.95
7,AGAACGAGGGCACGCTGAGTTCATAGCAGAGTAG,3.84
8,GCCACTGGGGCATCAGCAGGTTACCATAACTTAA,4.53
9,ACTAGTTGGTCAGCTGAGATCACACACAATTCGG,0.753
10,ATTTACGGGTCAACGAGGTTATAGCACGCGTATA,3.42
11,TAGCCTAGGTCATTGGGCAAGTATAGTACGCATC,1.66
12,TCTCGGAGTACACGAAGGTCAGAGCTTTCCAGAG,1.19
13,AGAACGAGGGCACGGTGAGTTGATAGCAGAGTAG,3.46
14,TCAAGCAGGCCAGAGGGTCACTCAAGAGGTACGG,1.38
15,CAAACTAGGTCACAGAGGCCAAAGTCCGTGCGTA,8.22
16,CGTCAAAGTACAACTAAGGTAACGTAAAGCACGC,0.337
17,TCTTGTAGATCAAGCAGGTTAAGAAAGCCTGAGT,1.72
18,TCATATAGGTAATACAGGTAAAAGTCGGCATCTA,4.07
19,AATACAGGGTCACTAGGCCAGAATAGGTACGAAT,3.44
20,CGAACTAGGTCATTGACAGGAGAGTGAATAGTAA,7.92

row,Sequence,PBM binding z-score
1,ATATGTAGGTTGTCGGGTCATTCAGTTTGCGCAT,4.37
2,TAGCCTGGGTCATGGGCCAGTATACCACGCGAAC,0.288
3,CGTCCAAGGTCAAGGGTCAGTGAAGAGATGACGG,3.08
4,ATCGAAAGATCGACGAGGTGAGTATACACCGTTT,-0.646
5,TCTTGTAGATCAAGCAGGTTAAGATAGCCTGAGT,1.74
6,GCTACTAGTTGAAAGGGCAACCGAATGATTCTCG,0.65
7,TCCGACAGGTGAAGGTAACTCAGGTACGCAGTCG,1.51
8,ATGTGTAGGTTAGCTGGGGTCATTCAGACTAGGC,2.74
9,TATACAGGGTCAATGGCCAGAGTACGAATGTCGA,1.79
10,CGTCAAAGTTCAATGTAACGTAACAGAAAGCAGC,0.367
11,ATATGTAGGTTACATCCGGGTCGTTCAGGCTATG,7.59
12,CCCTACGGGTCACTGACAGGTTATAGCATTTGGA,0.759
13,AGTCAAAGTTCATCTAGGTAACGCAAGATATGCT,0.815
14,CGTCCAAGATCAATGCTAGGTCAGTGAAAGCATT,0.0283
15,TAGCCTAGGTCATTCAGGAGCCAGTATAGAAAGC,1.4
16,CCTGCTAGGTCAATGTTCAGCTAAAGCAGCTCGC,4.27
17,TCCAGTAGGTTAGGGGCATTCAGAATGGCGTCGA,3.35
18,TCGCGGAGGACACGAAGGTCAGAGCTTTCCAGAG,0.6
19,CGAAGTAGGTCATCCAGGACAGTGAATACATTGA,8.36

# Tested on: PPARg:RXRa IVT, anti-PPARg (NR concentration 270 nM, RXRa partner concentration 90 nM)
# Experiment: as above
# Procedure, shortened: as §1
row,Sequence,PBM binding z-score
1,TAGCCTAGGTCATGGGCCAGTAGACCACGCGAAC,3.63
2,ATCGAAAGGTCGAGGTGATTATAGAGAAAGGGAA,2.16
3,CTCGAAAGGTCGGTAGAGGTGAGTATACGGATAA,1.32
4,CCTAGTAGGCCAGGGTCACTCAAGCATTTCGCTT,4.48
5,CCTTACGGGTCACTCCAGGCTATAGCATCGGAGT,3.11
6,CGAACTAGGTCAAGGTCAGTGAATCTCCGCACGC,8.28
7,AGAACGAGGGCACGCTGAGTTCATAGCAGAGTAG,3.89
8,GCCACTGGGGCATCAGCAGGTTACCATAACTTAA,4.92
9,ACTAGTTGGTCAGCTGAGATCACACACAATTCGG,0.741
10,ATTTACGGGTCAACGAGGTTATAGCACGCGTATA,4.88
11,TAGCCTAGGTCATTGGGCAAGTATAGTACGCATC,3.17
12,TCTCGGAGTACACGAAGGTCAGAGCTTTCCAGAG,0.734
13,AGAACGAGGGCACGGTGAGTTGATAGCAGAGTAG,4.14
14,TCAAGCAGGCCAGAGGGTCACTCAAGAGGTACGG,0.884
15,CAAACTAGGTCACAGAGGCCAAAGTCCGTGCGTA,8.69
16,CGTCAAAGTACAACTAAGGTAACGTAAAGCACGC,0.863
17,TCTTGTAGATCAAGCAGGTTAAGAAAGCCTGAGT,0.78
18,TCATATAGGTAATACAGGTAAAAGTCGGCATCTA,2.77
19,AATACAGGGTCACTAGGCCAGAATAGGTACGAAT,5.78
20,CGAACTAGGTCATTGACAGGAGAGTGAATAGTAA,8.28

row,Sequence,PBM binding z-score
1,ATATGTAGGTTGTCGGGTCATTCAGTTTGCGCAT,4.47
2,TAGCCTGGGTCATGGGCCAGTATACCACGCGAAC,3.03
3,CGTCCAAGGTCAAGGGTCAGTGAAGAGATGACGG,5.28
4,ATCGAAAGATCGACGAGGTGAGTATACACCGTTT,0.27
5,TCTTGTAGATCAAGCAGGTTAAGATAGCCTGAGT,0.733
6,GCTACTAGTTGAAAGGGCAACCGAATGATTCTCG,1.33
7,TCCGACAGGTGAAGGTAACTCAGGTACGCAGTCG,1.05
8,ATGTGTAGGTTAGCTGGGGTCATTCAGACTAGGC,3.09
9,TATACAGGGTCAATGGCCAGAGTACGAATGTCGA,3.99
10,CGTCAAAGTTCAATGTAACGTAACAGAAAGCAGC,1.51
11,ATATGTAGGTTACATCCGGGTCGTTCAGGCTATG,7.22
12,CCCTACGGGTCACTGACAGGTTATAGCATTTGGA,2.29
13,AGTCAAAGTTCATCTAGGTAACGCAAGATATGCT,4.11
14,CGTCCAAGATCAATGCTAGGTCAGTGAAAGCATT,0.44
15,TAGCCTAGGTCATTCAGGAGCCAGTATAGAAAGC,2.52
16,CCTGCTAGGTCAATGTTCAGCTAAAGCAGCTCGC,3.55
17,TCCAGTAGGTTAGGGGCATTCAGAATGGCGTCGA,2.67
18,TCGCGGAGGACACGAAGGTCAGAGCTTTCCAGAG,0.577
19,CGAAGTAGGTCATCCAGGACAGTGAATACATTGA,8.63
